Each structure is given as a SMILES string. Several values for one entry are separate records, joined by “and”; a condition that tells them apart may be missing. Equal entries are not always repeated. Records with an inconclusive call do not appear. A structure can be active in one record and inactive in another. Activity calls are given as the source filed them. Calls come from the whole dose curve; as a rule, active = well fitted curve in the direction sought with a large enough effect; inconclusive = small, poorly fitted or top-dose-only effect, or another doubt; inactive = no such curve, though single readings can be large; an effect the other way counts as inactive or inconclusive.

Test [1] is described as follows: Cellular Toxicity (caspase-3) H-4-II-E (AID 663).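 Note: cells exposed to compound for 16 hr before readout.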 As to conditions: H-4-II-E rat hepatoma, scaled: DMSO 0%, 100 µM tamoxifen 100%; at 92.2 µM (top of the series). An outline of the steps:
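Caspase 3/7 activation measured by luminescent aminoluciferin substrate cleavage after 16 hr compound treatment of H-4-II-E cells in complete medium. Increase normalized between DMSO (basal) and 100 uM tamoxifen (100%); Hill-equation AC50 from concentration-response.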

Test [2] can be described thus: Cellular Toxicity (caspase-3) Hek293 (AID 664).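 Note: cells exposed to compound for 16 h at 37 °C before readout.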 Particulars: HEK293 caspase-3 activation, DMSO = 0%, 100 µM tamoxifen = 100%; at 92.2 µM (top of the series). The method in brief:
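Concentration-response qHTS: caspase 3/7 activation measured by luminescent aminoluciferin substrate cleavage after 16 h compound exposure of Hek 293 cells. AC50 from Hill equation, with DMSO as basal and 100 uM tamoxifen as 100%.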

A short description of test [3]: Cellular Toxicity (caspase-3) N2a (AID 665).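 Note: compound exposure lasted 16 h at 37 °C before readout.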 As to conditions: Potency: caspase-3 activation. An outline of the steps: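 Caspase-3/7 activation measured as luminescence from Caspase-Glo reagent (1 h, room temperature) after 16 h compound exposure of mouse N2a cells. AC50 values from Hill-equation concentration-response, scaled between DMSO and 10 uM staurosporine.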

Test [4] can be described thus: Cellular Toxicity (caspase-3) NIH 3T3 (AID 666).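 Note: caspase signal read after 16 h compound exposure; 0% = DMSO basal and 100% = 100 µM tamoxifen stimulation.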 The method in brief: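 Caspase-Glo 3/7 luminescence reported caspase activation in 1000 NIH 3T3 cells/well after 16 h compound exposure at 37 C. DMSO set basal and 100 uM tamoxifen set 100% stimulation; concentration-response modeled with the Hill equation for AC50.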
A short description of test [5]: Cellular Toxicity (caspase-3) Renal Proximal Tubule (AID 667).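 Note: cells exposed to compound for 16 hours at 37 °C before detection; 0% = DMSO basal and 100% = 10 µM staurosporine.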 Particulars: Potency: caspase-3 activation. The method in brief: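 Primary rat proximal tubule cells, 1000/well, 5 h plating at 37 °C, then compound 16 h at 37 °C. Caspase-Glo 3/7 reagent, 1 h RT, luminescence. Normalized to DMSO (basal) and 10 uM staurosporine (100%); Hill-fit AC50.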
A short description of test [6]: Confirmation and Secondary Assay for Modulators of Hemoglobin Beta Chain Splicing at IVS2 654 locus (AID 910).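 Note: HeLa cells stably carrying EGFP split by mutant beta-globin IVS2-654 intron; per-well total GFP intensity by laser scanning cytometry after 2-day treatment; % of control where 0% means no effect.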 The method in brief:
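Readout: per-well total peak green fluorescence (488 nm ex, 500–520 nm em) from objects 5–250 µm, reflecting correct splicing of an EGFP-654 reporter. Compounds were applied for 2 days at 37 °C to overnight-plated HeLa EGFP-654 cells; controls were DMSO and 500 nM IVS2-654 PNA.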

A short description of test [7]: Cell Viability - LYMP2-001 (AID 921). Note: nearly all actives have a fitted effect of over 70% in size. Note: potency is the fitted concentration of half-maximal effect. An outline of the steps: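 Human lymphoblastoid cells (Coriell), 2500 per well, were preincubated 5 hr at 37 C, then exposed to compounds in complete medium for 24 hr at 37 C. Cellular ATP was read by CellTiter-Glo luminescence; AC50 from Hill fits of concentration-response data.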
Test [8] is described as follows: Confirmation and Secondary Assay for Modulators of Hemoglobin Beta Chain Splicing at IVS2 705 locus (AID 930).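 Note: HeLa cells stably expressing the EGFP-705 splicing reporter; GFP fluorescence per well restored by corrected splicing of the IVS2-705 intron in EGFP; % of control where 0% means no effect.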 An outline of the steps: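 HeLa IVS2-705 EGFP reporter cells, 500/well, compound 2 d at 37C; correct splicing yields fluorescent EGFP. Control: 500 nM antisense PNA. Read-out: total peak GFP intensity.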
The target of test [9] is Guanine nucleotide-binding protein G(i) subunit alpha-1 (Homo sapiens) (UniProt P63096). Kind of test: qHTS Assay for Inhibitors of RGS12 GoLoco Motif Activity (Green Fluorophore) (AID 879).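 Note: 0% = labeled peptide with Gαi1 and full inhibition = labeled peptide alone without protein; negative values mean loss of peptide binding seen as reduced polarization.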 An outline of the steps:
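A drop in FITC polarization marked displacement of the FITC-tagged RGS12 GoLoco peptide (10 nM) from Gαi1 (50 nM). Compounds were incubated 10 min at room temperature in Tris pH 7.5 buffer containing 150 mM NaCl, 0.1 mM GDP and 0.05% NP40; unlabeled peptide titration served as control.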
On the technique in general: qHTS replaces the single test concentration by a dilution series.

Test [10] deals with Cytochrome P450 3A4 (Homo sapiens) (UniProt P08684). Description: qHTS Assay for Activators of Cytochrome P450 3A4 (AID 885). Note: nearly all actives have a fitted effect of over 65% in size. The method in brief:
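Using 20nM recombinant human CYP3A4 in potassium phosphate (200mM), substrate Luciferin-PPXE at 25uM, luminescent luciferin detection followed a 60-min RT NADPH reaction; data scaled to 57 uM ketoconazole.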

The target of test [11] is Cytochrome P450 2D6 (Homo sapiens) (UniProt P10635). Kind of test: qHTS Assay for Inhibitors and Substrates of Cytochrome P450 2D6 (AID 891). Note: nearly all actives have a fitted effect of over 60% in size. Note: potency is the fitted concentration of half-maximal effect. An outline of the steps:
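Luminescent read-out of luciferin formed by 5 nM human CYP2D6 demethylating 30 uM Luciferin-ME EGE (Km level) over 60 min at room temperature after NADPH regeneration addition. Data normalized to full inhibition by 1.43 uM quinidine.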

Test [12] concerns the target Cytochrome P450 2C19 (Homo sapiens) (UniProt P33261). Kind of test: qHTS Assay for Inhibitors and Substrates of Cytochrome P450 2C19 (AID 899). Note: nearly all actives have a fitted effect of over 60% in size. Note: potency is the fitted concentration of half-maximal effect. The method in brief:
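Reactions contain 5nM enzyme, 10uM Luciferin-H EGE (KM) and 50mM KPO4; compound preincubates 10 min at 37C, NADPH regeneration starts turnover for 60 min. Luminescence after detection reagent gives activity.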

Test [13] can be described thus: qHTS Assay for Identification of Small Molecule Antagonists for Thrombopoietin (TPO) Signaling Pathway (AID 918). Note: potency is the fitted concentration of half-maximal effect; nearly all actives have a fitted effect of over 60% in size. Particulars: TPO-dependent cell signaling reporter, antagonist mode. An outline of the steps:
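Inhibition read as reduced luciferase luminescence after 24 h at 37 C in IL-3-deprived Ba/F3 cells carrying human TPO receptor and GPIIb-promoter reporter, stimulated with 26 pM TPO (final, its EC50) alongside compound.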

Test [14] has as its target Muscarinic acetylcholine receptor M1 (Rattus norvegicus) (UniProt P08482). Description: qHTS Assay for Antagonists of Acetylcholine Muscarinic M1 Receptor: Kinetic Measurement of Intracellular Calcium Response (AID 943).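 Note: Fluo-4 calcium signal as peak divided by basal fluorescence over 4 min; nearly all actives have a fitted effect of over 75% in size.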 The method in brief:
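Antagonism measured as reduction of carbachol-evoked (EC80, 100 nM final) calcium flux in rat M1-CHO cells after 10 min compound exposure. Fluo-4 signal read kinetically; ratio of maximal to basal fluorescence.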

The target is the same in test [15]. Description: qHTS Assay for Antagonists of Acetylcholine Muscarinic M1 Receptor: Measurement of IP-One Response (AID 944). Note: nearly all actives have a fitted effect of over 75% in size. Note: potency is the fitted concentration of half-maximal effect. The method in brief:
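IP1 accumulation measured via TR-FRET between d2-IP1 and Eu-cryptate anti-IP1 antibody after carbachol (200 nM, EC80) stimulation for 30 min; rat M1-transfected CHO cells received compound 10 min before agonist.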

Test [16] has as its target Cytochrome P450 3A4 (Homo sapiens) (UniProt P08684). Description: qHTS Assay for Inhibitors and Substrates of Cytochrome P450 3A4 (AID 884). Note: % is set by controls: 0 for no effect and ±100 for the full control effect; nearly all actives have a fitted effect of over 50% in size. The method in brief:
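Luminescent readout of luciferin produced by CYP3A4 (20 nM) dealkylation of Luciferin-PPXE, 25 uM (its KM). NADPH-driven reaction ran 60 min at RT after 10 min compound preincubation; data scaled to 57 uM ketoconazole as 100% inhibition.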

Test [17] is described as follows: qHTS Assay for Identification of Small Molecule Agonists for Thrombopoietin (TPO) Signaling Pathway (AID 917). Note: potency is the fitted concentration of half-maximal effect. The method in brief: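 First, Ba/F3 cells with human TPO receptor were held overnight without IL-3. Next, compounds and TPO (26 pM final) were added. After 24 hrs at 37 C, luciferase detection reagent was added and luminescence measured following 10 min at room temperature.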

Cytochrome P450 3A4 (Homo sapiens), sequence (P08684 whole entry, looked up): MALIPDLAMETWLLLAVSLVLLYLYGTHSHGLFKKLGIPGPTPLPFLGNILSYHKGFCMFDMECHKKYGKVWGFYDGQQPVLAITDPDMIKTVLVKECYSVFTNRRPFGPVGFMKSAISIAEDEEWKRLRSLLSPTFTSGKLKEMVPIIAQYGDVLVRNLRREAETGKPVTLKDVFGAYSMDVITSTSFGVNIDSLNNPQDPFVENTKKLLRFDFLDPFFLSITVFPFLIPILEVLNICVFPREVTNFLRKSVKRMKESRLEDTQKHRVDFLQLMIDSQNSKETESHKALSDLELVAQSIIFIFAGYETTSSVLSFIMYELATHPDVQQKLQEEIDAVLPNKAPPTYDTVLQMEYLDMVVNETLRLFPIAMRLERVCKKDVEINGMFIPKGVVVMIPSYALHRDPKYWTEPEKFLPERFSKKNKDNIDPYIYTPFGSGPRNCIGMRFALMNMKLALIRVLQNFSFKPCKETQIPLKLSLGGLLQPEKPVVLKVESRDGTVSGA
Cytochrome P450 2C19 (Homo sapiens), sequence (P33261 whole entry, looked up): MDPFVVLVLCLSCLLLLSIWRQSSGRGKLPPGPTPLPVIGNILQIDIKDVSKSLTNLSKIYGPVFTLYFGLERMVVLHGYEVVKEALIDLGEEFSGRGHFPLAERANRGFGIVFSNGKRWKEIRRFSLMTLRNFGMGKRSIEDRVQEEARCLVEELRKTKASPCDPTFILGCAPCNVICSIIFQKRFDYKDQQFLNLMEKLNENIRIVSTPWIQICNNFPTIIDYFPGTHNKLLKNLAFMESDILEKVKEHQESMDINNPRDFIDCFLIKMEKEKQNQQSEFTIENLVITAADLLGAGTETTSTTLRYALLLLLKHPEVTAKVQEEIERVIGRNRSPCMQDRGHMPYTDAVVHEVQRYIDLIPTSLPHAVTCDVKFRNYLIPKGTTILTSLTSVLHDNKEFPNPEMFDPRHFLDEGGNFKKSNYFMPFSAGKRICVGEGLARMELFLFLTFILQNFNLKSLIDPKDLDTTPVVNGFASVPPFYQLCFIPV
Guanine nucleotide-binding protein G(i) subunit alpha-1 (Homo sapiens), sequence (P63096 whole entry, looked up): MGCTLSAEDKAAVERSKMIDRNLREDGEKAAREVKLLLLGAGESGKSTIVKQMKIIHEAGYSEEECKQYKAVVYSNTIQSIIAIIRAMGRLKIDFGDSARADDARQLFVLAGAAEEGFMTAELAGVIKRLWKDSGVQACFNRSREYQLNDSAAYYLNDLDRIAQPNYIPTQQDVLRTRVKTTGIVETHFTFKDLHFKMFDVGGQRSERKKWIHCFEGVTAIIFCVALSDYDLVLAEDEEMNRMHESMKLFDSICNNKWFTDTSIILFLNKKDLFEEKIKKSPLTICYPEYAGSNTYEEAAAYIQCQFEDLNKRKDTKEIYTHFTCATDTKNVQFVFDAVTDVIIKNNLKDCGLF
Muscarinic acetylcholine receptor M1 (Rattus norvegicus), sequence (P08482 whole entry, looked up): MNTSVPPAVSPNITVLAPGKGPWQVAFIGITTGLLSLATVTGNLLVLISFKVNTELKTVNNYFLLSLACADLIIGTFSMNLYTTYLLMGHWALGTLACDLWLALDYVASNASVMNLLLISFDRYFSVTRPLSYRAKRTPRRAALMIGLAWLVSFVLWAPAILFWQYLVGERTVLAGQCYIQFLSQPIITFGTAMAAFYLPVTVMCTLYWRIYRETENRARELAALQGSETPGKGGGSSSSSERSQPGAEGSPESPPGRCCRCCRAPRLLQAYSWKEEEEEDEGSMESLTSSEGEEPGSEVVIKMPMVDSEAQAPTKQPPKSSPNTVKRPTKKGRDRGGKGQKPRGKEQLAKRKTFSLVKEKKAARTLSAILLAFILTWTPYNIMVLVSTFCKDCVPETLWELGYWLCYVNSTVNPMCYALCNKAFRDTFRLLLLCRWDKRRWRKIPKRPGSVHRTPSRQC
Cytochrome P450 2D6 (Homo sapiens), sequence (P10635 whole entry, looked up): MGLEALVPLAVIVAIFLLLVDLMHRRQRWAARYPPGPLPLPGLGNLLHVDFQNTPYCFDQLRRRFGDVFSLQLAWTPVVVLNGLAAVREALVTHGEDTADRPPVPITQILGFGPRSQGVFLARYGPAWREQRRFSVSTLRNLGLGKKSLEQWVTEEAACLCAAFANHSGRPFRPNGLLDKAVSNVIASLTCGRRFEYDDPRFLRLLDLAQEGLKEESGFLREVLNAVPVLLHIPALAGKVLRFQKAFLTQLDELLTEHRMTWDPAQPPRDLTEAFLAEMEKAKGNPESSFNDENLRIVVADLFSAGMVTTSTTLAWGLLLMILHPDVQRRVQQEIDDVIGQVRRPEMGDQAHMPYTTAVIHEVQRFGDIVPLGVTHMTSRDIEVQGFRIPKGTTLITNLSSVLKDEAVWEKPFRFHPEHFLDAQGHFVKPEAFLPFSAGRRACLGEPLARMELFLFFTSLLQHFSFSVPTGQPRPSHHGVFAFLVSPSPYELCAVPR

On to `O=C(O)c1cc(O)c(O)c(O)c1`, for which the caspase-3 activation in [1] is -0.904% (inactive); in [2], -9.64% (inactive). The Potency entry in test [3], in [4], in test [5] and in test [7] was “inactive” throughout. In addition, the call in test [6] and in test [8] was inactive.

`O=C1C(SCCO)=C(SCCO)C(=O)c2ccccc21`: in test [9], the compound was called inactive. In addition, the Potency entry in test [10] and in test [14] was “inactive” each time. For the same compound, the Potency in test [11] was 7.94 µM (active); in test [12] it was 501 nM (active) and 79.4 nM (active); in test [13], 1.26 µM (active); in test [15] it was 10 µM (active).

Take `Nc1nc2ccc([N+](=O)[O-])cc2s1`: the caspase-3 activation in test [1] is -1.1% (inactive); in test [2] it was -4.39% (inactive). Further, the Potency result in test [3], in [4], in test [5] and in test [7] was “inactive” each time.

For `COc1cc(/C=C/C(=O)CC(=O)/C=C/c2ccc(O)c(OC)c2)ccc1O`, the caspase-3 activation in test [1] is 1.39% (inactive); in test [2], 27.4% (inactive). The Potency entry in [10] is “inactive”. Also, in test [7], the Potency is 20 µM (active).

Consider `Nc1ccc(O)c(C(=O)O)c1`, for which the results for the caspase-3 activation in test [1] and in [2] were -0.695% (inactive) and 0.369% (inactive), respectively. The Potency entry in [3], in test [4], in [5], in test [10] and in [7] was “inactive” each time. Besides, in test [12], the Potency is 5.01 µM (active).

Regarding `CN1CCC[C@H]1c1cccnc1`, the caspase-3 activation was -0.172% (inactive) in test [1] and 1.08% (inactive) in test [2]. Further, the Potency entry in [3], in [4], in [5] and in test [7] was “inactive” in each case.

With `S=c1[nH]c2ccccc2s1`, the caspase-3 activation in [1] is 0.172% (inactive); in test [2] it was 1.33% (inactive). Besides, the Potency entry in test [3], in test [4], in test [5] and in test [7] was “inactive” in each case. Moreover, the compound was classed as inactive in test [6] and in test [8].

Turning to `c1cnc2c(c1)ccc1cccnc12`, in [2], the caspase-3 activation was -4.62% (inactive). In addition, the Potency result in test [3], in [4], in test [5], in test [11], in [12] and in test [14] was “inactive” each time. Besides, the Potency entry in test [15] is “inactive”. For the same compound, the compound was classed as inactive in test [9].

`CCCCCCCCCCCCCCCCCC(=O)O`: the caspase-3 activation in test [1] was -0.546% (inactive); in test [2], 0.144% (inactive). Also, the Potency entry in test [3], in test [4], in test [5], in test [16] and in test [7] was “inactive” throughout.

Regarding `Cc1ccc(O)c(N=Nc2ccccc2)n1`, in test [9], the compound was classed as inactive. Besides, the Potency entry in [10] and in test [15] was “inactive” in each case. In addition, the Potency in test [11] is 3.98 µM (active) and inactive; in [12] it was 3.98 µM (active) and inactive; in [17], 0.0794 µM (active).

As to `COc1cc(CNC(=O)CCCC/C=C/C(C)C)ccc1O`, the caspase-3 activation in [1] is 1.09% (inactive); in [2], 0.218% (inactive). Also, the Potency result in test [3], in test [4], in test [5], in test [10] and in test [7] was “inactive” each time. Moreover, the call in test [6] and in [8] was inactive.

The values are drawn from PubChem BioAssay (NCATS).
